# High-throughput results from PubChem BioAssay.
# An excerpt weighted towards active compounds, which were near 2.9% of everything screened.
# S1P3 antag: antagonists of human S1P3 receptor | Q99500 | 170,000 tested, 0.27% active | inhibition, % at 4.98 µM | CHO S1P3 NFAT-BLA reporter, FRET fluorescence, antagonist mode;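 active = inhibition above the plate cutoff, the mean inhibition of test wells on that plate plus 3 SD, cut at about 28% in these data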;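 note: cells challenged with S1P at its EC80 of 0.8 µM; blue over green emission ratio from cleaved BLA substrate after 4 h stimulation; 0% = S1P-stimulated wells and 100% = unstimulated DMSO-only wells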
# HSF-1 act: increases HSF-1 driven luciferase reporter signal | NIH3T3-HGL HSF-1 luciferase reporter, MG132, 8 h; 100% = twice DMSO control signal | 300,000 tested, 1.7% active | activation, % at 9 µM | AID 504408;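 active = mean replicate activation of at least 50% with a set share of replicates each reaching 50%; inconclusive = only one of those two conditions met; inactive = mean below 50% and too few replicates reaching it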;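 note: 0% = median of the neutral control wells and 100% = twice that signal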
# S1P4 antagonist: antagonists of human S1P4 receptor; O95977; S1P4-expressing cells, antagonist mode, reporter read-out; inhibition, % at 4.98 µM; 220,000 tested, 0.26% active; AID 1510; in the data active = inhibition above about 29%;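 note: 0% = wells stimulated with agonist and 100% = vehicle wells without agonist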
# Target sequence (O95977 whole entry, looked up): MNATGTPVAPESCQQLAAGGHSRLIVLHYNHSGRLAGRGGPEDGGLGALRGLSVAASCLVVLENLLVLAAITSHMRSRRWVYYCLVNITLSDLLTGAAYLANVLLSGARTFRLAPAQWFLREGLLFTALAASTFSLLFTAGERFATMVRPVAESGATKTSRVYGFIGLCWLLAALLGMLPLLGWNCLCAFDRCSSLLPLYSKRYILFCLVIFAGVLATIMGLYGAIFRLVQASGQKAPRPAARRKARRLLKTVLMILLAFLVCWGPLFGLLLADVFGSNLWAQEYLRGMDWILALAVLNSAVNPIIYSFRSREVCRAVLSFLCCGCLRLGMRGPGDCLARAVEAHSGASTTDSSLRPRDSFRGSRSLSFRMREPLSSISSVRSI
# Hsp70 activator: switches on Hsp70 transcription; HeLa Hsp70 promoter luciferase reporter, luminescence; scaled: vehicle 0, proteasome-inhibitor control 100%; activation, % at 10 µM; 200,000 tested, 0.04% active;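 active = activation above the mean across all tested compounds plus 3 SD, cutoff set per campaign, cut at about 5.5% in these data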;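 note: 100% = MG132 at 30 µM as the positive control and 0% = DMSO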
# S1P4 agonist: human S1P4 receptor agonism | O95977 | S1P4-expressing cell line, agonist reporter assay | activation, % at 4.98 µM | 220,000 tested, 0.35% active; in the data active = activation above about 11%;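 note: 0% = DMSO vehicle and 100% = reference agonist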
# HSF1 inh: HSF1 inhibition | 300,000 tested, 0.77% active | activity change, negative = inhibition, % at 7.5 µM (by protocol) | NIH3T3-HGL HSE-luciferase, MG132-induced, luminescence 8 h; active compounds read low | AID 2098;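 active = more than half of replicate wells show activity change below -50%, luminescence cut by over half; inconclusive = some wells, but at most half, below -50%; inactive = no replicate well below -50%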;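 note: luciferase reports HSF-1 transcriptional activity via heat shock element; 0% = median of DMSO wells and -100% = zero luminescence signal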
# Active calls of the source: *; ? = inconclusive; / = no result given.
SMILES,S1P3 antag,HSF-1 act,S1P4 antagonist,Hsp70 activator,S1P4 agonist,HSF1 inh
Cc1cc2c(cc1C)CN(c1ccccc1)C2,4,56*,-2,/,1,26
CCOC(=O)N1CCC(NC(=O)c2ccc3c(Cl)c4c(nc3c2)CCCC4)CC1,-1,/,0,0,1,/
O=C(CCc1ccccc1)NCC1(c2ccccc2)CCCC1,/,20,/,/,/,-2
CC(=O)c1cccc(N(CC(=O)Nc2ccccc2F)S(C)(=O)=O)c1,-5,13,-5,0,-1,2
Cc1cccc(CN2CCNC2=O)c1,-21,-77,-17,0,0,-71*
COc1ccc(-c2cc(-c3ccccc3)n[nH]2)c(O)c1,-2,45,-1,0,1,28
Cc1nn(Cc2ccc(F)cc2)c2sc(C(=O)Nc3ccc(N4CCOCC4)cc3N3CCOCC3)cc12,-13,25,-10,0,0,22
Cc1onc(-c2c(F)cccc2Cl)c1C(=O)c1ccccc1,14,-71,0,/,2,-61*
CCCCCCCN(C(=O)CCl)c1cccc(C)c1,1,-93,-4,0,0,-93*
Cc1occc1C(=O)N/N=C/c1ccc(-c2ccccc2)cc1,/,34,/,/,/,6
COc1ccc(OC)c(NC=C2C(=O)OC(C)(C)OC2=O)c1,-14,-4,-8,0,0,-4
CCOc1ccc(-c2cn3ccccc3n2)cc1[N+](=O)[O-],-1,55*,-19,0,-2,24
Cc1cc2c(ncn2C)c(NS(=O)(=O)c2cc(Cl)ccc2Cl)c1C,/,140*,0,0,0,76
Cc1ccc2oc(-c3ccc(NC(=O)CC(C)C)cc3)nc2c1,54*,44,14,0,0,12
Cc1cc(-n2c(SCC(=O)NCCC3=CCCCC3)nc3n[nH]c(C)c3c2=N)ccc1Cl,/,34,/,/,/,13
CCc1c(C(=O)Nc2cc(C)ccc2OC)[nH]c(C)c1C(C)=O,58*,13,-11,0,0,0
Cc1cc(C(=O)COC(=O)c2ccc(O)cc2)c(C)n1-c1ccccc1F,-3,-70,-9,0,2,-63*
CCc1nnc(NC(=O)c2nc(S(=O)(=O)Cc3ccc(C)cc3)ncc2Cl)s1,/,-63,/,/,/,-60*
CCCNC(=O)c1c(CSc2ccc(Cl)cc2)noc1C(=O)NCc1ccccc1,/,54*,/,/,/,25
O=C(NCCS(=O)(=O)NC1CCCC1)c1ccc(F)cc1,/,-7,/,/,/,-2
COc1cc(NC(=O)CC(C)S(=O)(=O)c2ccc3c(c2)NC(=O)CO3)cc(OC)c1OC (stereo unspecified),/,55*,/,/,/,12
CC(Oc1ccc(Cl)cc1Cl)c1nc(-c2ccc(NC(=O)c3ccco3)cc2)no1 (stereo unspecified),/,61*,-23,0,-1,27
O=C1COc2ccc(C(=O)/C=C/c3ccccc3)cc2N1,12,53*,0,0,-2,22
CCOC(=O)c1cnc2ccccc2c1Nc1ccc2c(c1)OCCO2,2,-64,-9,0,-1,-61*
COc1ccc2cc(CN(Cc3ccco3)C(c3nnnn3C3CCCCC3)C(C)C)c(=O)[nH]c2c1 (stereo unspecified),-1,70*,-2,-1,-2,27
SMILES,S1P3 antag,HSF-1 act,S1P4 antagonist,Hsp70 activator,S1P4 agonist,HSF1 inh
COc1ccc(S(=O)(=O)NCC2CCCN(C(=O)CC3CCCC3)C2)cc1 (stereo unspecified),-10,4,-15,0,4,-1
O=C(NC(=S)N(CC1CCC1)CC1CCCO1)c1cccc([N+](=O)[O-])c1 (stereo unspecified),-12,5,-7,0,0,-1
Cc1c(Br)c([N+](=O)[O-])nn1C(C)C(=O)Nc1c(C)n(C)n(-c2ccccc2)c1=O (stereo unspecified),/,-7,-5,0,-1,0
NC(=O)CSc1nccn1Cc1ccc(Cl)cc1,-28,3,-6,0,-1,0
Cc1ccc(-c2cc(C(=O)NC3CCCC3)no2)cc1,/,35,/,/,/,34
Cc1ccc(C23CC4CC(CC(C(=O)N(C)C)(C4)C2)C3)cc1,/,0,/,/,/,-2
COc1ccc(NC(=O)CSc2nnc3ccc(-c4ccncc4)nn23)cc1,/,-18,/,/,/,-7
O=[N+]([O-])c1cccc(-c2ccc3nnc(SCc4ccccn4)n3n2)c1,-7,63*,6,0,0,12
Cc1nc2sc(-c3ccccc3)cc2c(=O)[nH]1,/,25,-17,0,0,0
COc1ccc(OCCOC(=O)c2nc3nccc(C)n3n2)cc1,8,1,-5,0,-3,-10
